Pf growth 96h = Primary qHTS for delayed death inhibitors of the malarial parasite plastid, 96 hour incubation; P. falciparum luciferase reporter growth, 96 h; Potency, µM (doses to about 28.7 µM), without a hit: at the highest dose activity change, negative = inhibition, hits mostly inhibitors; 6.9% of 320,000 active; AID 504834, 2011; further: potency means the concentration at half of the fitted maximal effect; on the % scale 0 is the no-effect control and ±100 the full control effect
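Two parasite generations (96 h, 37 C, 5% CO2) of compound exposure in infected erythrocytes (0.05% parasitemia, 2% hematocrit). Luciferase-reporter P. falciparum; decreased luminescence indicates inhibited growth, aimed at apicoplast-acting delayed death.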
CHX counter = Cycloheximide Counterscreen for Small Molecule Inhibitors of Shiga Toxin; cell reporter, cycloheximide protein synthesis inhibition counterscreen; max response, %; 12% of 300,000 active; AID 2314, 2010; in the data active means max response mostly above about 13%, no sharp cut-off; inactive means mostly below about 14%; further: read at 38.3 µM for the half of the compounds with a filed dose; 0% is about no effect
Shiga inhibitor = A qHTS for Small Molecule Inhibitors of Shiga Toxin; inhibition, % at 38.7 µM; 9.2% of 290,000 active; Vero cells, Shiga toxin protein synthesis inhibition reporter; in the data active means inhibition mostly above about 28%, no sharp cut-off; inactive means mostly below about 43%; further: 0% is about no effect
Pf growth 48h = Primary qHTS for delayed death inhibitors of the malarial parasite plastid, 48 hour incubation | P. falciparum luciferase growth in erythrocytes, 48 h | Potency, µM (top dose mostly 28.7 µM), without a hit: at the highest dose activity change, negative = inhibition, hits mostly inhibitors | 5.9% of 310,000 active; further: potency means the concentration at half of the fitted maximal effect; on the % scale 0 is the no-effect control and ±100 the full control effect
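Growth was read as firefly luciferase luminescence after a 48 h, 37 C, 5% CO2 exposure of compounds to reporter-bearing P. falciparum cultures (0.1% parasitemia, 2% hematocrit final) in Albumax-supplemented RPMI 1640.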
* = called active by the depositor; ? = inconclusive; . = no result given; [ ] = dose if it differs, or a comment. Rows were chosen to be rich in hits. Some 21% of all compounds tested hit in one or more screens of this group. Unless noted, the call rests on the fitted dose curve; in most records, active means well fitted inhibition curve with a large enough effect; inconclusive means small, poorly fitted or top-dose-only effect, or another doubt; inactive means no such curve, though single readings can be large or run the other way.

SMILES	Pf growth 96h	CHX counter	Shiga inhibitor	Pf growth 48h
CCOC(=O)C1=C(C)NC(=O)NC1/C=C/c1ccccc1OC (stereo not drawn)	-21%	-3	-12	2%
O=C(/C=C/c1cccs1)c1ccc([N+](=O)[O-])cc1	0%	1	9	20%
CC(=O)Oc1ccc(C(=O)Nc2cccc3c2CCCC3)cc1	8%	0	12	5%
CCNc1nc(NCC)nc(N/N=C/c2ccc(N(C)C)cc2)n1	?	5	11	13µM*
Cc1cc(OCC(=O)NNC(=S)NCC2CCCO2)cc(C)c1Cl (stereo not drawn)	-24%	17*	33	6%
COc1ccc(-c2nn(-c3ccccc3)cc2/C=N/Nc2ccccn2)cc1	?	-3	-12	?
O=C(Nc1nc(-c2cccnc2)cs1)c1ccccc1[N+](=O)[O-]	-14%	-1	15	?
CN(Cc1ccc(F)cc1)Cc1nc(-c2ccccc2)no1	10µM*	-1	24	-3%
COc1ccc(-c2c3c(=O)n(C)c(=O)n(C)c3cn2-c2cc(OC)ccc2OC)cc1	-4%[5.75 µM]	14	-12	13µM*
CCC(C(=O)Nc1ccsc1C(=O)OC)c1ccccc1 (stereo not drawn)	-29%	-3	7	-4%
CC(=O)N(C)c1ccc(OCC(O)CN(c2ccccc2C)S(=O)(=O)c2ccc(C)cc2)cc1 (stereo not drawn)	2.9µM*	-2	21	13µM*
CCCC(=NCCc1c(C)[nH]c2ccccc12)C1=C(O)CC(c2ccccc2)CC1=O (stereo not drawn)	-16%	-2	-2	13µM*
CC1=CC(C)(C)N2C(=O)C3(C(C#N)=C(N)OC4=C3C(=O)CC(C)(C)C4)c3c(C)c(C)cc1c32 (stereo not drawn)	4.1µM*	-3	14	.
CC1=NNC(=O)C1CCC(=O)N/N=C\c1ccccc1[N+](=O)[O-] (stereo not drawn)	15%	10	9	?
Cc1ccc(C(C(=O)NC2CCCC2)N(C(=O)c2csnn2)C2CCCC2)o1 (stereo not drawn)	109%	-4	-14	?
c1cnc2c(OCc3nc4ccccc4[nH]3)cccc2c1	8.3µM*	62*	78*	53%
Cc1ccc(S(=O)(=O)N2CCC(C(=O)OCC(=O)N3CCCC3=O)CC2)cc1C	27%	.	.	-2%
COc1ccc(-c2c(-c3cc(OC)cc(OC)c3)n(C)c3ccc(-c4ccc(S(N)(=O)=O)cc4)cc23)cc1	?	.	.	13µM*
COc1ccc(CCNc2oc(COc3ccc(Br)cc3)nc2C#N)cc1OC	?	-6	-4	.
Cc1cccc(CSc2nc3ccncc3n2CC(=O)Nc2ccc(C)c(C)c2)c1	3.7µM*	27*	29	1%
COc1ccccc1OCC(=O)NCC1CCCN(C(=O)c2ccccc2SC)C1 (stereo not drawn)	2%	-2	11	-19%
COc1cc(C#Cc2c(-c3ccccc3)n(C)c3ccccc23)cc(OC)c1	12µM*	2	-6	?

Screening results (PubChem BioAssay)
